In the library only some 1.6% were active in any assay of this set; here they are far more common.
FUS yeast rescue = suppressors of FUS proteinopathy in yeast | S. cerevisiae FUS-expressing, growth rescue, OD600, 24 h | AID 1347120 | Potency, µM (series often up to 76.6 µM), usual class: activators | hit rate 0.24% among 390,000;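 further: plate controls were DMSO vehicle for no effect and reference control for full effect; nearly all actives have a fitted effect of over 55% in size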
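Compound concentration series was pinned onto galactose-induced FUS-expressing yeast seeded at OD 0.005. Plates sat 24hr at 30C; absorbance at 600 nm gave growth. DMSO served as background control.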
Mito fusion yeast = blocks mitochondrial division or promotes mitochondrial fusion. S. cerevisiae fusion-defective mutant growth rescue, CellTiterGlo 48 h. Potency, µM (highest dose often 46.1 µM), for inactives: top-dose growth rescue (activation), actives largely listed as activators. hit rate 0.23% among 320,000. AID 485298; further: % of control where 0% means no effect; nearly all actives have a fitted effect of over 45% in size
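Growth-rescue viability read-out: after 48 h at the non-permissive 37C in glycerol/ethanol YPEG, yeast mitochondrial fusion mutants are measured by CellTiterGlo luminescence; compounds (23 nl pinned per well) restoring growth score as division inhibitors or fusion activators.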
gsp antag = gsp mutant antagonism; gsp-mutant cells, cAMP HTRF, 30 min; Potency, µM (doses to about 76.9 µM), inactives show at the top dose activity change, negative = inhibition, most hits filed as inhibitors; hit rate 0.4% among 340,000; AID 624288; calls by dose curve; cell line not stated here;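 further: intracellular cAMP measured with PDE inhibitor Ro 20-1724 present during compound exposure; on the % scale 0 is the no-effect control and ±100 the full control effect; nearly all actives have a fitted effect of over 65% in size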
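Cells in G418 medium, seeded 16-24 h, 37C; buffer exchange to DPBS + 1 mM CaCl2, 0.5 mM MgCl2, 0.05% BSA; cpds in DMSO + […] (300 uM stock), 30 min 37C; HTRF cAMP detection.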
ALOX12 inh = inhibitors of human 12S-lipoxygenase ALOX12; purified 12hLO, xylenol orange hydroperoxide absorbance; Potency, µM (doses to about 108 µM), without a hit: top-dose activity change, negative = inhibition, most hits filed as inhibitors; hit rate 1.1% among 580,000; AID 1671190; further: on the % scale 0 is the no-effect control and ±100 the full control effect
Target sequence (P18054 whole entry, looked up): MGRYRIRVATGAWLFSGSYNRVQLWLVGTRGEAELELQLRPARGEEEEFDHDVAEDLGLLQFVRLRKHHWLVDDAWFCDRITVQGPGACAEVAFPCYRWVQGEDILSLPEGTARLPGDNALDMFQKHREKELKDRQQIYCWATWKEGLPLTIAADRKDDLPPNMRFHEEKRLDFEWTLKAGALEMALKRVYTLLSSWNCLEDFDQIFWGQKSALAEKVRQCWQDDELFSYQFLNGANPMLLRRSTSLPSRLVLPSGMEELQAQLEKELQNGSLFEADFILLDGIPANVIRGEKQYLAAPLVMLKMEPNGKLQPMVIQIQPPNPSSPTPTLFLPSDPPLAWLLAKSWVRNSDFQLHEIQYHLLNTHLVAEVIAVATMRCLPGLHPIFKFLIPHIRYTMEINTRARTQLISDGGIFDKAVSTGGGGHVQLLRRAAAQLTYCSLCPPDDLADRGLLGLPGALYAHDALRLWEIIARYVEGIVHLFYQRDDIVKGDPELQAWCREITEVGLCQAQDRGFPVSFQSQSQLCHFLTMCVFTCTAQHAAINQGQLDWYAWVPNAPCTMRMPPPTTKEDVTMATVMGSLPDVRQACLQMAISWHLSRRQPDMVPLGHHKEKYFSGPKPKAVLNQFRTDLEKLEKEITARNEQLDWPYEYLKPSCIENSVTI
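Purified human 12hLO at 150 nM in 25 mM Hepes, 0.01% Triton X-100, pH 7.0, preincubated 15 min at room temperature with compound. Reaction started with 40 uM arachidonic acid, 30 min at room temperature. Hydroperoxide measured by Fe-xylenol orange, 573/405 nm absorbance ratio.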
gsp agonist = gsp mutant agonism. gsp mutant cells, cAMP HTRF, 30 min. Potency, µM (highest dose often 76.9 µM), without a hit: at the top dose activation (cAMP increase), actives largely listed as activators. hit rate 0.13% among 340,000. AID 624287; active means well fitted activation curve with a large enough effect; inconclusive means small, poorly fitted or top-dose-only effect, or another doubt; inactive means no such curve, though single readings can be large or run the other way; cell line not stated here;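 further: phosphodiesterase inhibitor Ro 20-1724 added with compounds to block cAMP breakdown; nearly all actives have a fitted effect of over 60% in size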
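Cells stably selected in G418 were plated at 2000/well, grown 16-24 hr, then given compounds in DMSO with the PDE inhibitor […] (300 uM solution added) for 30 min at 37C; cAMP was read by HTRF.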
* = called active by the depositor; i = inactive; ? = inconclusive; . = no result given; ! = not confirmed by another sample; [ ] = dose if it differs, or a comment. Unless noted, the call rests on the fitted dose curve; in most records, active means well fitted curve in the direction sought with a large enough effect; inconclusive means small, poorly fitted or top-dose-only effect, or another doubt; inactive means no such curve, though single readings can be large; an effect the other way counts as inactive or inconclusive. Potency means the concentration at half of the fitted maximal effect.

SMILES	FUS yeast rescue	Mito fusion yeast	gsp antag	ALOX12 inh	gsp agonist
CCc1nc(SCC(=O)Nc2nc3c(s2)CCCC3)c2ccccc2n1	i	-3.1%	20.2%	-26.4%	17.8µM*
COc1ccc(NC(=O)c2cc(-c3ccc[nH]3)n[nH]2)cc1F	.	.	.	-14.8%	.
CC(C)CNc1nc(-c2ccc3c(c2)CCC(=O)N3)cs1	.	.	.	12.6µM*	.
CCCNC(=S)Nc1ccc(Br)cc1	i	-8.4%	-10.1%	?	-23.1%
COc1ccc(CN2C(=O)c3cccnc3C2=O)cc1S(=O)(=O)N1CCCCC1C (configuration not stated)	i	0.0%	29.1%	-10.2%	7.08µM*
Cc1ccc(-c2n[nH]c(=S)n2C)cc1	.	-1.2%	-0.9%	?	?
COC(=O)C1CN(Cc2ccccc2)CCS(=O)(=O)N1Cc1cn(Cc2ccccc2Br)nn1 (configuration not stated)	14.1µM*	.	.	.	.
COc1ccc(N2C(=O)c3ccccc3C2=O)cc1	i	-3.5%	5.1%	-0.9%	-7.4%[15.4 µM]
COc1ccc(C2C3=C(N=C4SCC(=O)N42)c2ccccc2CC3)cc1 (configuration not stated)	?	13.8%	-5.2%	-8.3%	29.5%
CCOc1cccc(/C=C(/C#N)c2nc3ccccc3[nH]2)c1	.	.	.	12.4%	.
O=C(O)COc1ccccc1C(Nc1cccnc1)c1cc(Cl)c2cccnc2c1O (configuration not stated)	?	3.4%	-18.7%	.	-35.6%
Cc1cc(Cl)cc(C)c1OCC(=O)Nc1ccccc1N1CCCC1=O	.	.	.	-29.7%	.
O=c1cc(O)c2sc3nc(C(F)(F)F)c4c(c3c2[nH]1)CCCCC4	i	-5.1%	-0.7%	-6.4%	0.9%[15.4 µM]
Cc1ccc2nc(Nc3nc(CSc4ncccn4)cc(=O)[nH]3)nc(C)c2c1	.	.	.	7.4%	.
CC1=C(c2ccc(F)cc2)[N+](=O)C(C)(C)N1[O-]	i	12.6µM*	5.7%	40.9%	8.7%[15.4 µM]
CC1(C)Nc2ccc(O)cc2-c2c1ssc2=S	i	3.9%	-1.6%[15.4 µM]	44.7µM*	-16.4%
C=CC[C@@H](CC(=O)N[C@@H](CO)Cc1ccccc1)C(=O)N[C@@H](COC(=O)[C@@H](CC=C)CC(=O)OC(C)(C)C)Cc1c[nH]c2ccccc12	i	.	-0.4%	?	.
O=C1C2CC=CCC2C(=O)N1c1ccc(NCCc2ccc(O)cc2)c([N+](=O)[O-])c1 (configuration not stated)	i	5.0%	31.6µM*	-9.6%	9.9%[15.4 µM]
COc1ccc(C(=O)Oc2cc(/C=N/NC(N)=S)ccc2OC)cc1	?	-4.6%	-3.0%	31.6µM*	-27.3%
O=C1c2ccccc2C(=O)c2c(O)c(O)cc(O)c21	i	.	-17.0%	31.6µM*!	.
Cc1ccc(S(=O)(=O)N2CCOCC2)cc1NC(=O)COc1ccc(C(=O)c2ccccc2)cc1	?	-3.6%	25.1µM*	196.0%	7.94µM*
COc1ccc(-c2[nH]ncc2Oc2ccccc2OC)c(O)c1	i	4.4%	12.6µM*	?	-11.5%
CN1CCN(C(c2ccc(Br)cc2)c2cc(Cl)c3cccnc3c2O)CC1 (configuration not stated)	i	?	9.3%	10µM*	6.7%[15.4 µM]
CN(Cc1ccccc1C(F)(F)F)C(=O)Nc1ccc(Cl)cc1	.	.	.	-15.5%[176 µM]	.
COc1ccc(N2CCN(C(=O)CSc3nc4ccccc4nc3Cc3ccc(Cl)cc3)CC2)cc1	31.6µM*	.	.	-26.5%	.
SMILES	FUS yeast rescue	Mito fusion yeast	gsp antag	ALOX12 inh	gsp agonist
COc1cc(OC)cc(C(=O)N2CCC3(CC2)NC(=O)N(c2cccc(F)c2)N3)c1	.	.	.	2.82µM*	.
COc1ccc2nc(N/C(N)=N/C(=S)Nc3cccc(C)c3)nc(C)c2c1	?	25.1%	-3.3%	?	-29.7%
O=C(NCc1ccc(F)cc1)c1ccccc1OCc1ccccc1	i	17.8µM*	-4.1%	16.5%	-24.2%
COc1cccc(C2C=C(c3ccccc3)Nc3c(C(=O)Nc4ccccc4)cnn32)c1OC (configuration not stated)	i	.	.	0.0%	.
O=C(Nc1cccc(C(F)(F)F)c1)c1cc(-c2ccc[nH]2)n[nH]1	.	.	.	15.8µM*	.
Cc1ccc(N/N=C(\C#N)C(N)=S)cc1C	i	0.9%	-12.4%	2µM*	12.9%
Cc1cc(C(=O)OCC(=O)c2ccc(Br)s2)no1	i	-1.0%	26.4%	14.4%	35.5µM*
S=C(NCc1ccccc1)NCc1ccccc1	i	-2.7%	-3.3%	-3.1%	-21.4%
O=C(CCCN1C(=O)COc2ccc(C(=O)COc3ccc(F)cc3Cl)cc21)NCC1CC1	.	.	.	4.5%	.
CC(C)c1nn(C)c(N(C)C)c1CNC(C)c1nnc2n1CCC2 (configuration not stated)	.	.	.	-18.2%	.
CC(=O)Nc1cccc(-c2csc(NCc3ccccc3)n2)c1	i	5.7%	-3.7%	?	-26.9%
S=c1[nH]nc(COc2ccccc2)n1/N=C/c1ccc(Cl)c(Cl)c1	i	-12.3%	-33.8%	-27.7%	19.5%
CCN=C1S/C(=C\c2cc(OCC)c(O)cc2Br)C(=O)N1CC	i	7.08µM*	-13.0%	-3.4%	2.8%
CCCCn1c(SCc2nc3ccccc3s2)nc2cc(S(N)(=O)=O)ccc21	22.4µM*	0.3%	?	-12.0%	-14.8%
CCCOC(=O)c1ccc(NC(=O)CSc2nc(=O)[nH]nc2C)cc1	.	.	.	12.5%	.
C/C(=N\Nc1cccc(C(F)(F)F)c1)c1ccc(O)cc1	i	-13.6%	-19.3%	35.5µM*	22.5%[15.4 µM]
O=C(CCc1nnc2n(Cc3ccc(F)cc3)c(=O)c3ccccc3n12)NCCN1CCOCC1	i	0.5%	8.0%	345.5%	10.6%
O=C(CNC(=O)c1cc2ccccc2oc1=O)c1ccccc1	.	.	.	-29.2%	.
O=C(/C=C/c1ccco1)NC(=S)Nc1cccc([N+](=O)[O-])c1	i	-3.2%	1.1%	39.8µM*	-6.4%[15.4 µM]
Oc1ccc2ccccc2c1CNc1ccc(Br)cc1	i	-0.7%	0.6%	3.55µM*	?
CCN(CC)C(=S)SC/C(=N/Nc1ccc(Br)cc1)c1ccccc1	.	.	.	7.94µM*	.
CC(=O)Nc1ccc(Nc2ccc(S(=O)(=O)C(F)(F)F)cc2[N+](=O)[O-])cc1	i	10.0%	-26.9%	6.7%	-9.9%
CC(=O)NC1(C)CCCN(Cc2cccc(Nc3ccccc3)c2)C1 (configuration not stated)	.	.	.	-21.3%[176 µM]	.
CCNc1ccc(S(=O)(=O)N(C)C)cc1[N+](=O)[O-]	i	0.6%	-3.0%	44.7µM*	-83.5%
COCCNC(=O)c1cc2cc(S(=O)(=O)N3CCCCC3)ccc2n1C	.	.	.	5.9%	.
CC1=C(c2ccc(C)cc2)[N+](=O)C(C)(C)N1[O-]	i	4.7%	10.0%	-4.1%	-8.5%
Cc1ccc(CN(C)C(=O)Cn2nc(C)c3ccccc3c2=O)c(C)c1	.	.	.	-11.8%	.
CCc1cccc(CC)c1NC(=O)CN1C(=O)C(=O)c2ccccc21	i	.	.	-8.5%	.
CCn1c(-c2sc(-c3ccccc3)nc2C)n[nH]c1=S	i	6.4%	-11.0%	44.7µM*	6.6%[15.4 µM]
COc1cc(OC)cc(C(=O)N2CCC3(CC2)NC(=O)N(Cc2ccccc2)C3=O)c1	.	.	.	8.4%	.

Screens (PubChem)
